# NSD2 HMT inh: NSD2 (human) methyltransferase inhibition; O96028; NSD2 peptide methylation, AlphaScreen, 120 min; inhibition, % at 12.5 µM; 310,000 compounds, 0.54% hits; AID 743445; in the data active = inhibition above about 50%
# N-glyco inh: blocks N-linked glycosylation in D54 reporter cells. reporter increase, % at 12.5 µM. D54 ERlucT glycosylation luciferase reporter, 24 h; percent of 100 nM tunicamycin response. AID 588692. 360,000 compounds, 0.23% hits;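 active = mean luciferase reporter signal, scaled so untreated is 0 and the glycosylation-blocking control 100, at or above a set limit in every replicate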;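 note: luciferase carries N-glycosylation sites so blocking glycosylation raises the light; 0% = median of neutral control wells and 100% = median of 100 nM tunicamycin wells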
# CDK5 inh: CDK5/p35 (human) kinase inhibition; 330,000 compounds, 0.01% hits; Recombinant CDK5/p35, ADP-Glo luminescence, 60 min; AID 488839; Q00535+Q15078; inhibition, % at 10 µM;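 active = highest replicate inhibition of at least 50% and at least 75% of replicates reaching 50%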;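 note: plate controls were DMSO neutral control for no effect and GW8510 at 10 µM for full effect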
# Casp6 inh: caspase-6 (human) enzyme inhibition. P55212. purified caspase-6, Z-VEID-R110 cleavage fluorescence. inhibition, % at 12.5 µM. 350,000 compounds, 0.53% hits;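 active = mean inhibition across replicates at least about 35%, with every replicate also reaching that limit, limit read from the data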;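 note: 0% = median of neutral control wells and 100% = no fluorescence left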
# Mot1-301 SUMO: inhibitors of SUMOylation pathway: yeast Mot1-301 growth rescue | S. cerevisiae Mot1-301 growth rescue, ATP luminescence, 38.5C; percent above DMSO median, 100 means doubled | growth rescue, % at 18.8 µM | 320,000 compounds, 1% hits;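 active = every valid replicate shows activation above 250% relative to neutral control wells; inactive = the rest, any valid replicate at or below 250%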;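 note: OY570 slx delta 5 strain wells were the positive control but not used for scaling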
# ALR inh: inhibitors of human sulfhydryl oxidase ALR. purified ALR, DTT oxidation, H2O2 HRP-luminol luminescence. inhibition, % (test concentration not listed). 290,000 compounds, 3.8% hits;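 active = mean replicate inhibition above about 79%, with every replicate also reaching it, limit read from the data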
# * hit, by the source's call; / = not tested or not shown. The list is not random: actives were taken first. Their share in the collection is about 3.9%.
SMILES,NSD2 HMT inh,N-glyco inh,CDK5 inh,Casp6 inh,Mot1-301 SUMO,ALR inh
COc1ccc(C#Cc2ccc([C@H]3[C@@H](CO)N4CCCCN(C(=O)Cc5ccncc5)C[C@@H]34)cc2)cc1,/,/,/,1,/,/
CCCCC/C(=N/O)c1c(C)[nH]c2ccccc12,-5,0,-3,-1,-19,99*
O=C1NC(=O)N(CCc2ccc(F)cc2)C(=O)/C1=C/c1ccco1,/,4,1,83*,/,54
O=C1NC(=O)N(CCC2=CCCCC2)C(=O)/C1=C\c1cccs1,27,13,-3,37*,-29,71
O=C(Cc1cccnc1)N1CCCCN2[C@H](C1)[C@@H](c1ccc(C#CC3CC3)cc1)[C@@H]2CO,/,/,/,1,/,/
COC(=O)[C@@H]1[C@@H](CO)[C@@H]2Cn3c(ccc(-c4ccccc4F)c3=O)[C@H]1N2C(=O)C1CC1,/,/,/,-3,/,/
O=C(O)CCn1cc(C=C2C(=O)NC(=S)NC2=O)c(-c2ccccc2)n1,3,-1,-2,/,48,87*
Cc1ccc(N)c(C(=O)c2ccccc2)c1,-3,0,0,2,0,3
COc1ccc(-n2c(O)c(/C(C)=N/Nc3ccccc3)c(=O)[nH]c2=O)cc1,-1,0,-3,2,4,-13
Cc1cc(/C=C2/C(=O)NC(=O)N(Cc3ccco3)C2=O)c(C)n1-c1ccccc1,10,0,-1,/,-10,92*
C=CCOc1ccc(CC2C(=O)N(C)C(=O)N(C)C2=O)cc1,17,1,0,/,12,19
CC(=O)Nc1ccccc1OP1(=O)COc2ccccc2OC1,0,3,1,6,-7,81*
CCC(=O)N1[C@@H]2c3ccc(C4=CCCC4)c(=O)n3C[C@H]1[C@H](CO)[C@H]2C(=O)OC,/,/,/,3,/,/
O=C(O)[C@@H]1[C@@H](CO)[C@@H]2Cn3c(ccc(C4=CCCCC4)c3=O)[C@H]1N2C(=O)Cc1ccccn1,/,/,/,1,/,/
COc1ccc(-c2ccc([C@H]3[C@@H](CO)N4CCCCN(C(=O)Cc5ccncc5)C[C@H]34)cc2)cc1,/,/,/,3,/,/
O=C1NC(=O)N(c2ccc3c(c2)OCO3)C(=O)/C1=C\c1ccc(-c2ccccc2C(=O)O)o1,37,2,-4,43*,-11,/
O=C1NC(=O)N(c2cccc(Cl)c2)C(=O)/C1=C\c1ccc(Sc2nc3ccccc3[nH]2)o1,71*,1,3,70*,-14,69
O=C(Cc1ccccc1)N1CC2(C1)[C@H](c1ccccc1)[C@@H](CO)N2Cc1cccc(Cl)c1,/,/,/,0,/,/
O=[As](O)(O)c1ccc(N=Nc2ccc(O)cc2)cc1,32,2,-1,25,1,99*
COC(=O)[C@H]1[C@H](CO)[C@H]2Cn3c(ccc(/C=C/c4ccccc4)c3=O)[C@@H]1N2CC1CCCC1,/,/,/,3,/,/
CC1=NCCc2c1[nH]c1cc(O)ccc21,/,-4,1,-52,368,99*
CC1CC(OP(O)(=S)c2ccc(N(C)C)cc2NC(=O)c2cccs2)CC(C)(C)C1 (stereo unspecified),6,1,1,14,1,99*
Cc1ccc(/C=C2\C(=O)NC(=S)N(c3ccc(F)cc3)C2=O)o1,32,0,-9,41*,9,0
Oc1cc2c(cc1O)[C@H]1c3ccccc3CN[C@@H]1CC2,/,/,/,/,11,99*
O=C(Cc1ccccc1)N1CC2(C1)[C@H](c1ccccc1)[C@H](CO)N2Cc1cccc(Cl)c1,/,/,/,0,/,/
COc1cc(C(=O)N/N=C/C23CC[C@@H](O)CC2(O)CC[C@@H]2[C@@H]3CCC3(C)C(C4=CC(=O)OC4)CCC23O)ccc1O (stereo partly specified),29,4,-1,-5,-23,95*
Oc1ccc(-[n+]2c(-c3ccccc3)cc(-c3ccccc3)cc2-c2ccccc2)cc1,/,7,0,/,-5,-6
CCCCCCCSc1cc(OC)c(CCNC)cc1OC,69*,-8,2,/,16,-13
O=c1[nH]c(=S)[nH]c(O)c1N=Nc1ccc(SC(F)F)cc1,2,0,1,-4,-14,98*
CCN1C(=O)C(=C/C=C/c2ccco2)C(=O)N(CC)C1=S,47,5,-16,58*,-21,8

# Source: PubChem
